Source: PubChem BioAssay (Tox21)
Records with an inconclusive call do not appear. Calls of active or inactive are those of the source. Unless noted, the call rests on the fitted dose curve.

Assays:
[1] = Nuclear factor erythroid 2-related factor 2/antioxidant responsive element (Nrf2/ARE) small molecule agonists: qHTS cell viability counter screen in human keratinocytes (AID 1919968; active means well fitted curve in the direction sought with a large enough effect in the repeat runs; an effect the other way counts as inactive or inconclusive; further: nearly all actives have a fitted effect of over 55% in size; further: potency means the concentration at half of the fitted maximal effect)
How it was run: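 Seed 1,500 KeratinoSens cells per well, then incubate 5 h at 37 C/5% CO2. Add compounds in DMSO and incubate 23 h. Add CellTiter-Fluor, wait 1 h and read fluorescence.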

[2] = Nuclear factor erythroid 2-related factor 2/antioxidant responsive element (Nrf2/ARE) small molecule agonists: luciferase reporter gene qHTS assay in human keratinocytes (AID 1919969); further: nearly all actives have a fitted effect of over 35% in size; further: potency means the concentration at half of the fitted maximal effect
[3] = target: Gonadotropin-releasing hormone receptor (Homo sapiens) (UniProt P30968); experiment: Human gonadotropin-releasing hormone receptor (GnRHR) small molecule agonists, calcium flux assay in GnRHR-HEK293 cells (AID 1920063); further: nearly all actives have a fitted effect of over 35% in size
How it was run: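 Cells: HEK293 stably expressing human GnRHR. Steps: overnight (18 h) culture, 1 h calcium dye loading at 37 C, compound addition, kinetic fluorescence read at 480/540 nm. Each compound tested at 15 concentrations in triplicate.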

[4] = target: KiSS-1 receptor (Homo sapiens) (UniProt Q969F8); experiment: Human kisspeptin (KISS1R) small molecule agonists, calcium flux assay in KISS1R-HEK293 cells (AID 1920064; active means well fitted curve in the direction sought with a large enough effect in the repeat runs; an effect the other way counts as inactive or inconclusive)
How it was run: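 Cells plated and incubated 18 h; dye added, 1 h at 37 C; compounds in DMSO pinned in; signal read at 480/540 nm every second for 3 min. Each compound tested at 15 concentrations in triplicate.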

[5] = p53 small molecule agonists, cell-based qHTS assay with human liver microsomes (AID 1963577);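 further: p53 response element beta-lactamase reporter cells with liver microsomes plus NADPH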
How it was run: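 16 h, 37 C exposure of p53RE-bla cells to compounds with human liver microsomes and NADPH (0.5 mg/mL final each); detection via LiveBLAzer mixture, 2 h dark at room temperature.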

[6] = p53 small molecule agonists, cell-based qHTS assay with rat liver microsomes (AID 1963578)
How it was run: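 With rat liver microsomes and NADPH present (0.5 mg/mL final each), p53RE-bla cells are treated with compound for 16 h at 37 C. LiveBLAzer detection mixture is then applied for 2 h at room temperature in the dark.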

[7] = p53 small molecule agonists, cell-based qHTS assay with human liver microsomes: qHTS cell viability counter screen (AID 1963579); further: nearly all actives have a fitted effect of over 45% in size
How it was run: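 In this multiplexed counter screen, the reporter plates were subsequently treated with CellTiter-Glo so that cell viability, reflected by luminescence, could be recorded for p53RE-bla cells dosed 16 h with compounds under microsomal activation (HLM and NADPH).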

[8] = p53 small molecule agonists, cell-based qHTS assay with rat liver microsomes: qHTS cell viability counter screen (AID 1963580); further: nearly all actives have a fitted effect of over 45% in size
How it was run: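 p53RE-bla HCT-116 cells were exposed 16 h at 37 C to compounds with rat liver microsomes (0.5 mg/mL) and NADPH (0.5 mg/mL). Viability was measured in the same wells as ATP content by CellTiter-Glo luminescence.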

[9] = p53 small molecule agonists, cell-based qHTS assay (AID 1963582; active means well fitted activation curve with a large enough effect in the signal ratio in the repeat runs, not every such curve was filed as active; the % refers to the signal ratio)
How it was run: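 Quantitative HTS in p53RE-bla cells: after a 5 h settling period, compounds delivered in DMSO were left on cells for 16 h at 37 C, and reporter induction was measured as fluorescence following 2 h substrate loading.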

[10] = target: 5-hydroxytryptamine receptor 2A (Homo sapiens) (UniProt P28223); experiment: 5-hydroxytryptamine receptor 2A (HTR2A) small molecule antagonists, cell-based qHTS assay (AID 1963586); further: nearly all actives have a fitted effect of over 45% in size
How it was run: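 Antagonist-mode intracellular calcium assay: DOI (4 nM) added after 5 min compound pre-incubation at room temperature to dye-loaded HTR2A-CHO cells. Fluorescence followed for 3 min, sampled every second.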

[11] = target: Muscarinic acetylcholine receptor M1 (Homo sapiens) (UniProt P11229); experiment: Cholinergic receptor muscarinic 1 (CHRM1) small molecule antagonists, cell-based qHTS assay (AID 1963588); further: nearly all actives have a fitted effect of over 40% in size
How it was run: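 CHRM1-CHO calcium-flux assay, antagonist mode. Cells were seeded 18 h, dye-loaded 1 h at 37 C and given compound for 5 min at RT, then acetylcholine was added at 50nM. FDSS fluorescence was read 3 min; 15 concentrations, three runs.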

[12] = target: Muscarinic acetylcholine receptor M1 (Homo sapiens) (UniProt P11229); experiment: Cholinergic receptor muscarinic 1 (CHRM1) small molecule agonists, cell-based qHTS assay (AID 1963589); further: nearly all actives have a fitted effect of over 35% in size
How it was run: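 Agonist-mode qHTS in CHO cells stably carrying human muscarinic M1. Intracellular calcium is tracked by fluorescence every second after compound transfer; each compound runs at 15 concentrations in three independent runs.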

[13] = cAMP Responsive Elements (CRE) small molecule agonists, cell-based qHTS assay (AID 1963590)
How it was run: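 Agonist mode qHTS in CRE-bla HEK 293T cells: compounds dosed from DMSO for 3 h at 37 C/5% CO2, followed by LiveBLAzer B/G FRET substrate for 2 h at room temperature.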

[14] = target: Beta-2 adrenergic receptor (Homo sapiens) (UniProt P07550); experiment: Adrenergic beta2 receptor (ADRB2) small molecule antagonists, cell-based qHTS assay (AID 1963592); further: series mostly up to about 92 µM; nearly all actives have a fitted effect of over 50% in size
How it was run: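 Cells (CHO, stable ADRB2 overexpression) incubated 18-20hr at 37C; compounds added from DMSO; agonist mix (1nM isoproterenol, 100uM IBMX, 25uM Ro-20-1724) added; 0.5hr RT; d2-cAMP and anti-cAMP-cryptate added; 1hr RT; 665/615 nm read.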

[15] = p53 small molecule agonists, cell-based qHTS assay: qHTS cell viability counter screen (AID 1963581); further: nearly all actives have a fitted effect of over 45% in size
How it was run: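 Cells: HCT-116 with p53 response element-driven beta-lactamase. Treatment: 16 h, 37 C, compounds in DMSO. Read: CellTiter-Glo luminescence after 30 min RT.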

[16] = target: 5-hydroxytryptamine receptor 2A (Homo sapiens) (UniProt P28223); experiment: 5-hydroxytryptamine receptor 2A (HTR2A) small molecule agonists, cell-based qHTS assay (AID 1963587); further: nearly all actives have a fitted effect of over 30% in size; further: potency means the concentration at half of the fitted maximal effect
How it was run: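 CHO cells stably expressing human HTR2A, plated 18 h, loaded with calcium dye 1 h at 37 C. Agonist mode: compounds added and intracellular calcium fluorescence recorded kinetically for 2 min at 1 sec intervals.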

[17] = target: D(2) dopamine receptor (Homo sapiens) (UniProt P14416); experiment: Dopamine D2 receptor (DRD2) small molecule agonists, cell-based qHTS assay (AID 1963594); further: nearly all actives have a fitted effect of over 35% in size
How it was run: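 HEK293 cells stably expressing human DRD2, pre-treated with PDE inhibitor Ro20-1724 (0.1 mM final) and compound 10 min at room temperature, then stimulated with NKH477 (200nM […]) for 30 min. cAMP read by HTRF (665/620 nm).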

[18] = target: D(2) dopamine receptor (Homo sapiens) (UniProt P14416); experiment: Dopamine D2 receptor (DRD2) small molecule antagonists, cell-based qHTS assay (AID 1963595; active means well fitted inhibition curve with a large enough effect in the signal ratio in the repeat runs, with a control signal flat; the % refers to the signal ratio; further: potency means the concentration at half of the fitted maximal effect)
How it was run: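 Antagonist mode in DRD2-HEK293 cells: after compound addition with 0.1 mM Ro20-1724, cells received quinpirole (12 nM) and NKH477 (200 nM) for 30 min at room temperature; HTRF cAMP read after 1 h detection.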

[19] = cAMP Responsive Elements (CRE) small molecule antagonists, cell-based qHTS assay (AID 1963591; active means well fitted inhibition curve with a large enough effect in the signal ratio in the repeat runs, not every such curve was filed as active; the % refers to the signal ratio; further: potency means the concentration at half of the fitted maximal effect)
How it was run: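 Antagonist mode: test compounds are co-incubated with the adenylyl cyclase activator NKH477 (0.25 uM final) on CRE-bla HEK293T cells for 3 h at 37 °C, followed by LiveBLAzer substrate loading.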
On the % scale 0 is the no-effect control and ±100 the full control effect.

Chain of Gonadotropin-releasing hormone receptor (Homo sapiens) (P30968 whole entry, looked up): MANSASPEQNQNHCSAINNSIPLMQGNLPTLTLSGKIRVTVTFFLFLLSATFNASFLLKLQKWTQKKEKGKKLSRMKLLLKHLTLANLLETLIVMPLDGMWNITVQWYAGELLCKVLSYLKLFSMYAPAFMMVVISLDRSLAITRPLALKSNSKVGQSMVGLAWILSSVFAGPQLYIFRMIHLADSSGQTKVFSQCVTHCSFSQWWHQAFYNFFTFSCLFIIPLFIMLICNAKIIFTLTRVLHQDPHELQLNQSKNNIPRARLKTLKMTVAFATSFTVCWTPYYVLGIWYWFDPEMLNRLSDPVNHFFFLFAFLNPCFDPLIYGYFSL
Chain of D(2) dopamine receptor (Homo sapiens) (P14416 whole entry, looked up): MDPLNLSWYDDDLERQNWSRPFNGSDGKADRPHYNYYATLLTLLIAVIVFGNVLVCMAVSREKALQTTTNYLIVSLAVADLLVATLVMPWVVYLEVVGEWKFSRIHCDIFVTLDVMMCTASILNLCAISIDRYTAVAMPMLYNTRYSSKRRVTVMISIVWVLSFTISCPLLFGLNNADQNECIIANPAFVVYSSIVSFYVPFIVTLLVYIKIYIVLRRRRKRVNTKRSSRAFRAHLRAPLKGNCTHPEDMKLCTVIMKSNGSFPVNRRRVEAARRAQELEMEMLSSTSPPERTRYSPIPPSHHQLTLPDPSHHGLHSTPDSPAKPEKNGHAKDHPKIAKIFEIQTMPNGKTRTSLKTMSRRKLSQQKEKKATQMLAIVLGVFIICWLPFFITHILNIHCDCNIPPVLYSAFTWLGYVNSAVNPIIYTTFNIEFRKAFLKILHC
Chain of 5-hydroxytryptamine receptor 2A (Homo sapiens) (P28223 whole entry, looked up): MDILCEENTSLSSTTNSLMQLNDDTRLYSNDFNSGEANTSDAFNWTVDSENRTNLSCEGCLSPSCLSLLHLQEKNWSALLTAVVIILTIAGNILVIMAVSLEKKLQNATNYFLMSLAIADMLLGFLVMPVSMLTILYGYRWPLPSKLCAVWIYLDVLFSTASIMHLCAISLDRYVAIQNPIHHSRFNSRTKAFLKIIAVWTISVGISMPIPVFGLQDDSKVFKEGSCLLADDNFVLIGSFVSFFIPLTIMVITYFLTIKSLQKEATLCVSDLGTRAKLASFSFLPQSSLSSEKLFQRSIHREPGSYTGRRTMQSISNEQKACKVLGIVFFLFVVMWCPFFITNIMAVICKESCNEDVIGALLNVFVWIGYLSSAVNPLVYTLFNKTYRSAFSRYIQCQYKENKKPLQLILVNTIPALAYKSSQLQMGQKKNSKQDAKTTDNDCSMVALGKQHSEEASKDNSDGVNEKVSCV
Chain of KiSS-1 receptor (Homo sapiens) (Q969F8 whole entry, looked up): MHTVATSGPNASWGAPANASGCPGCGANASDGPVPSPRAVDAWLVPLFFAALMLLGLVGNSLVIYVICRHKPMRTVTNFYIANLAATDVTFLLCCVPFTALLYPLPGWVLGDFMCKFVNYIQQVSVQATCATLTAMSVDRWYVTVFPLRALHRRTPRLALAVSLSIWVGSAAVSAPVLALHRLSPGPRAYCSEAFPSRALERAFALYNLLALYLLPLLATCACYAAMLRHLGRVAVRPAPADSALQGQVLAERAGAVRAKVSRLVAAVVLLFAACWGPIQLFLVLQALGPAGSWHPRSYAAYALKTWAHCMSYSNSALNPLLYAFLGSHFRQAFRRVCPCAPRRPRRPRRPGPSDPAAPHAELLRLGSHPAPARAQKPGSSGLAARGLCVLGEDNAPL
Chain of Muscarinic acetylcholine receptor M1 (Homo sapiens) (P11229 whole entry, looked up): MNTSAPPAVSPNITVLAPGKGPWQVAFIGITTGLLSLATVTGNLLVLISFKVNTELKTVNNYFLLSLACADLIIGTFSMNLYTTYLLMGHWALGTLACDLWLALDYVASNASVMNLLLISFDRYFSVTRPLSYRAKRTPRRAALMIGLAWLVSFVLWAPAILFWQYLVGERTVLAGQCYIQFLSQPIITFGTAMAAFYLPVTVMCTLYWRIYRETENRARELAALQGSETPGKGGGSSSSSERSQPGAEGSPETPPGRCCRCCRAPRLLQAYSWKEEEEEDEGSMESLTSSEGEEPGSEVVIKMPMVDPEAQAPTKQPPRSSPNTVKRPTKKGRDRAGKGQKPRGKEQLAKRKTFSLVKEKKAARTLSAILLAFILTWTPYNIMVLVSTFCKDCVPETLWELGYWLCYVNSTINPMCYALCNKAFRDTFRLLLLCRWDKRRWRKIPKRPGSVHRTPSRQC
Chain of Beta-2 adrenergic receptor (Homo sapiens) (P07550 whole entry, looked up): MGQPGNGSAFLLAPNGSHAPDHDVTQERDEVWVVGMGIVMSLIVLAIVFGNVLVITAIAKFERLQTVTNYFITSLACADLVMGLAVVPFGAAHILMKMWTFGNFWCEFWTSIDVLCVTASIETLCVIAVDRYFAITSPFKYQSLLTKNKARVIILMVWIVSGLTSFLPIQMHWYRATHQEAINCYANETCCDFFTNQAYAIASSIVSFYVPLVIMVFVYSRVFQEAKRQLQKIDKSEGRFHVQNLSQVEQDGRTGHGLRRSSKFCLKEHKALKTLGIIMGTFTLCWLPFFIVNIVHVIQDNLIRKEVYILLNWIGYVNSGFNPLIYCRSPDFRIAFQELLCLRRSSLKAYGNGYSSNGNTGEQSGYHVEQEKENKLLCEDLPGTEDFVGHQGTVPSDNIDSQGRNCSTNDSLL

CCCC1CCC(=O)O1 (configuration not stated)
inactive: Potency [1] | Potency [2] | Potency [3] | outcome [4] | Potency [5] | Potency [6] | Potency [7] | Potency [8] | Potency [9] | Potency [10] | Potency [11] | Potency [12] | Potency [13] | Potency [14]

N[C@H]1C(O)O[C@H](CO)[C@H](O)[C@@H]1O (some centres not stated)
inactive: Potency [1] | Potency [2] | Potency [3] | outcome [4] | Potency [5] | Potency [6] | Potency [8] | Potency [15] | Potency [9] | Potency [10] | Potency [16] | Potency [11] | Potency [12] | Potency [13] | Potency [14] | Potency [17] | Potency [18]

C#CCN[C@@H]1CCc2ccccc21
inactive: Potency [1] | Potency [2] | Potency [3] | outcome [4] | Potency [5] | Potency [6] | Potency [8] | Potency [15] | Potency [9] | Potency [16] | Potency [11] | Potency [12] | Potency [13] | Potency [19] | Potency [17] | Potency [18]

CCCC(c1cc(C(C)(C)C)c(O)cc1C)c1cc(C(C)(C)C)c(O)cc1C
active: Potency [1] 6.94 µM | Potency [16] 9.89 µM | Potency [18] 24.6 µM
inactive: Potency [2] | Potency [3] | outcome [4] | Potency [5] | Potency [6] | Potency [10] | Potency [11] | Potency [12] | Potency [14] | Potency [17]

C[C@]1(Cn2ccnn2)[C@H](C(=O)O)N2C(=O)C[C@H]2S1(=O)=O
inactive: Potency [1] | Potency [2] | Potency [3] | outcome [4] | Potency [5] | Potency [6] | Potency [8] | Potency [15] | Potency [13] | Potency [14] | Potency [17]
active: Potency [19] 1.88 µM

N#CCc1ccccc1[N+](=O)[O-]
inactive: Potency [1] | Potency [2] | Potency [3] | outcome [4] | Potency [5] | Potency [7] | Potency [8] | Potency [15] | Potency [9] | Potency [10] | Potency [16] | Potency [11] | Potency [12] | Potency [13] | Potency [19] | Potency [14] | Potency [17] | Potency [18]

C/C=C/C(=O)CC
active: Potency [2] 10.5 µM
inactive: activity change, negative = cytotoxicity [1] -0.853% [at 19 µM] | activity change [3] 1.75% [at 11.8 µM, stronger effect = higher value] | activation [4] -0.292% [at 15.8 µM] | activation [5] -15.9% [at 13.5 µM] | activation [6] -0.406% [at 13.6 µM] | activity change, negative = cytotoxicity [15] 7.07% [at 13.5 µM] | activation [9] -2.81% [at 13.5 µM] | activity, negative = inhibition [10] 10.6% [at 12.7 µM] | activation [16] -1.41% [at 15.9 µM] | activity, negative = inhibition [11] 37.8% [at 12.6 µM] | activation [12] 0.129% [at 15.8 µM] | activation [13] -0.284% [at 19 µM] | activity change, negative = inhibition [19] 1.47% [at 18.9 µM] | activity change, negative = inhibition [14] 3.38% [at 19 µM] | activation [17] -9.38% [at 19 µM] | activity change, negative = inhibition [18] 0.284% [at 18.9 µM]
